Laboratory results: the supplement of paper PMC11732987, “Enantioselective OTUD7B fragment discovery through chemoproteomics screening and high-throughput optimisation” (Communications Chemistry, 2025)

Key:
Assay in all cases: log2 ratio of Biotin-Ahx-Ub-VS probe labelling (fragment/DMSO); higher = less target engagement (more negative = stronger competition), active = hit call of the paper (q ≤ 0.05, log2 ratio ≤ -1)
Conditions in all cases: compound concentration: 200 uM; treatment time: 3 h
USP19 = target: T1, USP19 (UniProt O94966)
T1 sequence (whole entry): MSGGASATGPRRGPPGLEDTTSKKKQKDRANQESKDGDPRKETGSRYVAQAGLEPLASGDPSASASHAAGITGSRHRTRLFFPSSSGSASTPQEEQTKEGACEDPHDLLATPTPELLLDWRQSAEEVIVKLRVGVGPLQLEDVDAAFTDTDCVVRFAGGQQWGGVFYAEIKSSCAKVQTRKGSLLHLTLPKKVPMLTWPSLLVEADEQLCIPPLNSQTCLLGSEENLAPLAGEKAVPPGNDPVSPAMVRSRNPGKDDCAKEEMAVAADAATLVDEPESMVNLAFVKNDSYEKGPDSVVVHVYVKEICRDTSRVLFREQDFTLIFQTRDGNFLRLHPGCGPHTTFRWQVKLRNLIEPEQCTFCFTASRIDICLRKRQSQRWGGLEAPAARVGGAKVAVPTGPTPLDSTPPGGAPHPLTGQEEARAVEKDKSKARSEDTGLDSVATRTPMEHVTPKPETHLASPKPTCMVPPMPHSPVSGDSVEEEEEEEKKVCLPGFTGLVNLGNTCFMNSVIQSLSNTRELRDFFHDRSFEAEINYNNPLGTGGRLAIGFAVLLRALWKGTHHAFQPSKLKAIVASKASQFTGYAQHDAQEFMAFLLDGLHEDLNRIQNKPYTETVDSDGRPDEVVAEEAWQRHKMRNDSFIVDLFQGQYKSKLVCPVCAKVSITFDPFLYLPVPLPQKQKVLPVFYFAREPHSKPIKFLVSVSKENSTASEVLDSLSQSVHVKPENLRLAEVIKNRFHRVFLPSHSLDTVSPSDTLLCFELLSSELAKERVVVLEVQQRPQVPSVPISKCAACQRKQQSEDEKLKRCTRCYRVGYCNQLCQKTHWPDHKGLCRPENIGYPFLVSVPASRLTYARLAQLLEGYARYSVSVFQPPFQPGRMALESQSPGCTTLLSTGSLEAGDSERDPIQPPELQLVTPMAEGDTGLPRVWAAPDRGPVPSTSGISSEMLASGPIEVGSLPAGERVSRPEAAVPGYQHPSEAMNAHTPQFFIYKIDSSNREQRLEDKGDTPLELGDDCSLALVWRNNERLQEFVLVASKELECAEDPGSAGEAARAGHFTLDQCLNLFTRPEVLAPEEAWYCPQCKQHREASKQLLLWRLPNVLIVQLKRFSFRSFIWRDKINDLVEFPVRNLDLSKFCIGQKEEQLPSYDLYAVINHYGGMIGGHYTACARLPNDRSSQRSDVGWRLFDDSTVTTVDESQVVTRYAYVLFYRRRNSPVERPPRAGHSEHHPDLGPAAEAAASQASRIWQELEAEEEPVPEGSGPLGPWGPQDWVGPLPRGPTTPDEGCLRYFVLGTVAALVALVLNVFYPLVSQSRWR
Summary of the method: (§1)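 Labelled DUBs from HEK293T lysate were NeutrAvidin-enriched, digested with LysC and trypsin, and run by diaPASEF LC-MS/MS. Before that, each 495 µg sample in Tris/CHAPS/IGEPAL buffer with protease inhibitors was treated in triplicate with fragment at 200 µM or vehicle for 3 h, then with Biotin-Ahx-Ub-VS at 0.5 µM final for 1 h. Values are average log2 ratios of fragment over vehicle by unpaired t-test, based on global-median-normalised Spectronaut label-free quantities from proteins with ≥2 unique peptides.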

USP22 = target: T2, USP22 (UniProt Q9UPT9)
T2 sequence (whole entry): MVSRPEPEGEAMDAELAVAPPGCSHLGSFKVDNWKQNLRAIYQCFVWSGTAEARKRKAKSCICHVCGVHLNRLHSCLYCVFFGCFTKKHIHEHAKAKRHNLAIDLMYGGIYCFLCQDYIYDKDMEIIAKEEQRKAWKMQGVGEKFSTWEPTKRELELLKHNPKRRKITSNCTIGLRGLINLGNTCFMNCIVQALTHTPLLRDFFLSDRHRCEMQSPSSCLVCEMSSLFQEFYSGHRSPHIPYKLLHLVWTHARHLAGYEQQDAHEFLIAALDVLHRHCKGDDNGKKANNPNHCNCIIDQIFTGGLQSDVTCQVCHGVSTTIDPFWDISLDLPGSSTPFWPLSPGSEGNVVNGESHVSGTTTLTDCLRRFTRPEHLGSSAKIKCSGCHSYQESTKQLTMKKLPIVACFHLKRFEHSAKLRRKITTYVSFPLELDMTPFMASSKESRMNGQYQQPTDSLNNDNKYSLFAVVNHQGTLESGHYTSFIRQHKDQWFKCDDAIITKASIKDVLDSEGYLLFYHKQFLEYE
Summary of the method: as §1

USP24 = USP24 (UniProt Q9UPU5)
Summary of the method: as §1

USP25 = target: T3, USP25 (UniProt Q9UHP3)
T3 sequence (whole entry): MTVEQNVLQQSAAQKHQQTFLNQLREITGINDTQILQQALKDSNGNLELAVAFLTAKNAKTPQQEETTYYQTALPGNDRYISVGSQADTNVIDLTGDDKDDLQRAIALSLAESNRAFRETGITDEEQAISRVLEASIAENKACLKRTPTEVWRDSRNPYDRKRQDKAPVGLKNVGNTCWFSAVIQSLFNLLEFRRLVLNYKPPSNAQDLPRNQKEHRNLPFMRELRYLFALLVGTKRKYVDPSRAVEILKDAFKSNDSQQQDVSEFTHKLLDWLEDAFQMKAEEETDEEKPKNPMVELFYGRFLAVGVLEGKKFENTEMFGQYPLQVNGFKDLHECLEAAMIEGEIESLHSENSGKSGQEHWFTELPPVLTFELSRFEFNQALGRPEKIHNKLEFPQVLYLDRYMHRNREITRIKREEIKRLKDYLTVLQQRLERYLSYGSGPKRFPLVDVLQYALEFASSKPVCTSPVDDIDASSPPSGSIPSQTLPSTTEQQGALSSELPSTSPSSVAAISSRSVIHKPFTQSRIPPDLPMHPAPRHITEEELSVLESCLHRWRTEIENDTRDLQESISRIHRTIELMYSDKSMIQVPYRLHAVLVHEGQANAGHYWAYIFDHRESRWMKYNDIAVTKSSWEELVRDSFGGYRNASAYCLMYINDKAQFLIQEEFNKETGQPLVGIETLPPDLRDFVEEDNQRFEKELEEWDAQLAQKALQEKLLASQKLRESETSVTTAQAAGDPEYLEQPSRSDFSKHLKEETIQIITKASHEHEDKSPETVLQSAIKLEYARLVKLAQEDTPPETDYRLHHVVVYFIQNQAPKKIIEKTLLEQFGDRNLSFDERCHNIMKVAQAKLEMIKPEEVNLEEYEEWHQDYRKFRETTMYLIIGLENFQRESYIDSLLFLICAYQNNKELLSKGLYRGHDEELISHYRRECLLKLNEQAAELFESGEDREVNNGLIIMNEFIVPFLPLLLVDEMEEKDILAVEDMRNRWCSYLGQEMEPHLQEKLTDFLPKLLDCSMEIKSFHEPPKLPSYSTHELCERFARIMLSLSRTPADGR
Summary of the method: as §1

USP28 = target: T4, USP28 (UniProt Q96RU2)
T4 sequence (whole entry): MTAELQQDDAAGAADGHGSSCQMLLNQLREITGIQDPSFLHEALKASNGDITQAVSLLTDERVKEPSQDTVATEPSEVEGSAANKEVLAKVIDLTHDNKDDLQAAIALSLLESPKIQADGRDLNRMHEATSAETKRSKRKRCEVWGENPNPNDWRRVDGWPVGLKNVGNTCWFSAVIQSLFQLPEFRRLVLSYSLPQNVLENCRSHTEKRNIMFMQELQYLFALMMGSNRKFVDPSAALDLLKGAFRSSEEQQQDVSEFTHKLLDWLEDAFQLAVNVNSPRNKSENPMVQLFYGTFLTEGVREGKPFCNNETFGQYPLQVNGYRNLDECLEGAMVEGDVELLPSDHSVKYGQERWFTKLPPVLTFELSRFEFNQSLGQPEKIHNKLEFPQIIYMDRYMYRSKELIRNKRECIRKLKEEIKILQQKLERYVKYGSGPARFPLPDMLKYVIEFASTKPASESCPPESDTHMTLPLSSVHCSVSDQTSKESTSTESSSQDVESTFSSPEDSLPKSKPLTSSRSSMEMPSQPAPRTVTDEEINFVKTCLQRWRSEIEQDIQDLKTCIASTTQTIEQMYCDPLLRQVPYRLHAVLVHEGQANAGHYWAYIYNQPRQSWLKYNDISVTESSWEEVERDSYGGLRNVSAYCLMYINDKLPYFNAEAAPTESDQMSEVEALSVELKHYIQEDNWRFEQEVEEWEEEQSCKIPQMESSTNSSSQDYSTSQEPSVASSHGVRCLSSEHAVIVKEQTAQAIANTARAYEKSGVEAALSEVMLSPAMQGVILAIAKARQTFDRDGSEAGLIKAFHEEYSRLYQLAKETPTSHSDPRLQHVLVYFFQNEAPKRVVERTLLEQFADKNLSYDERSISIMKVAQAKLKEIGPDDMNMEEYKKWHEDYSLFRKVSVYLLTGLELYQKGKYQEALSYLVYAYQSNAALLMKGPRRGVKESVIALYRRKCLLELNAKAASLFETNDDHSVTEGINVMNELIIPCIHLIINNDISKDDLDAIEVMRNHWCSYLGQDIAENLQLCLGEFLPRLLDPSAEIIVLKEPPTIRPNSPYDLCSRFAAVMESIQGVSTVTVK
Summary of the method: as §1

Measured: log2 ratio of Biotin-Ahx-Ub-VS probe labelling

Chain of USP24 (Q9UPU5 whole entry): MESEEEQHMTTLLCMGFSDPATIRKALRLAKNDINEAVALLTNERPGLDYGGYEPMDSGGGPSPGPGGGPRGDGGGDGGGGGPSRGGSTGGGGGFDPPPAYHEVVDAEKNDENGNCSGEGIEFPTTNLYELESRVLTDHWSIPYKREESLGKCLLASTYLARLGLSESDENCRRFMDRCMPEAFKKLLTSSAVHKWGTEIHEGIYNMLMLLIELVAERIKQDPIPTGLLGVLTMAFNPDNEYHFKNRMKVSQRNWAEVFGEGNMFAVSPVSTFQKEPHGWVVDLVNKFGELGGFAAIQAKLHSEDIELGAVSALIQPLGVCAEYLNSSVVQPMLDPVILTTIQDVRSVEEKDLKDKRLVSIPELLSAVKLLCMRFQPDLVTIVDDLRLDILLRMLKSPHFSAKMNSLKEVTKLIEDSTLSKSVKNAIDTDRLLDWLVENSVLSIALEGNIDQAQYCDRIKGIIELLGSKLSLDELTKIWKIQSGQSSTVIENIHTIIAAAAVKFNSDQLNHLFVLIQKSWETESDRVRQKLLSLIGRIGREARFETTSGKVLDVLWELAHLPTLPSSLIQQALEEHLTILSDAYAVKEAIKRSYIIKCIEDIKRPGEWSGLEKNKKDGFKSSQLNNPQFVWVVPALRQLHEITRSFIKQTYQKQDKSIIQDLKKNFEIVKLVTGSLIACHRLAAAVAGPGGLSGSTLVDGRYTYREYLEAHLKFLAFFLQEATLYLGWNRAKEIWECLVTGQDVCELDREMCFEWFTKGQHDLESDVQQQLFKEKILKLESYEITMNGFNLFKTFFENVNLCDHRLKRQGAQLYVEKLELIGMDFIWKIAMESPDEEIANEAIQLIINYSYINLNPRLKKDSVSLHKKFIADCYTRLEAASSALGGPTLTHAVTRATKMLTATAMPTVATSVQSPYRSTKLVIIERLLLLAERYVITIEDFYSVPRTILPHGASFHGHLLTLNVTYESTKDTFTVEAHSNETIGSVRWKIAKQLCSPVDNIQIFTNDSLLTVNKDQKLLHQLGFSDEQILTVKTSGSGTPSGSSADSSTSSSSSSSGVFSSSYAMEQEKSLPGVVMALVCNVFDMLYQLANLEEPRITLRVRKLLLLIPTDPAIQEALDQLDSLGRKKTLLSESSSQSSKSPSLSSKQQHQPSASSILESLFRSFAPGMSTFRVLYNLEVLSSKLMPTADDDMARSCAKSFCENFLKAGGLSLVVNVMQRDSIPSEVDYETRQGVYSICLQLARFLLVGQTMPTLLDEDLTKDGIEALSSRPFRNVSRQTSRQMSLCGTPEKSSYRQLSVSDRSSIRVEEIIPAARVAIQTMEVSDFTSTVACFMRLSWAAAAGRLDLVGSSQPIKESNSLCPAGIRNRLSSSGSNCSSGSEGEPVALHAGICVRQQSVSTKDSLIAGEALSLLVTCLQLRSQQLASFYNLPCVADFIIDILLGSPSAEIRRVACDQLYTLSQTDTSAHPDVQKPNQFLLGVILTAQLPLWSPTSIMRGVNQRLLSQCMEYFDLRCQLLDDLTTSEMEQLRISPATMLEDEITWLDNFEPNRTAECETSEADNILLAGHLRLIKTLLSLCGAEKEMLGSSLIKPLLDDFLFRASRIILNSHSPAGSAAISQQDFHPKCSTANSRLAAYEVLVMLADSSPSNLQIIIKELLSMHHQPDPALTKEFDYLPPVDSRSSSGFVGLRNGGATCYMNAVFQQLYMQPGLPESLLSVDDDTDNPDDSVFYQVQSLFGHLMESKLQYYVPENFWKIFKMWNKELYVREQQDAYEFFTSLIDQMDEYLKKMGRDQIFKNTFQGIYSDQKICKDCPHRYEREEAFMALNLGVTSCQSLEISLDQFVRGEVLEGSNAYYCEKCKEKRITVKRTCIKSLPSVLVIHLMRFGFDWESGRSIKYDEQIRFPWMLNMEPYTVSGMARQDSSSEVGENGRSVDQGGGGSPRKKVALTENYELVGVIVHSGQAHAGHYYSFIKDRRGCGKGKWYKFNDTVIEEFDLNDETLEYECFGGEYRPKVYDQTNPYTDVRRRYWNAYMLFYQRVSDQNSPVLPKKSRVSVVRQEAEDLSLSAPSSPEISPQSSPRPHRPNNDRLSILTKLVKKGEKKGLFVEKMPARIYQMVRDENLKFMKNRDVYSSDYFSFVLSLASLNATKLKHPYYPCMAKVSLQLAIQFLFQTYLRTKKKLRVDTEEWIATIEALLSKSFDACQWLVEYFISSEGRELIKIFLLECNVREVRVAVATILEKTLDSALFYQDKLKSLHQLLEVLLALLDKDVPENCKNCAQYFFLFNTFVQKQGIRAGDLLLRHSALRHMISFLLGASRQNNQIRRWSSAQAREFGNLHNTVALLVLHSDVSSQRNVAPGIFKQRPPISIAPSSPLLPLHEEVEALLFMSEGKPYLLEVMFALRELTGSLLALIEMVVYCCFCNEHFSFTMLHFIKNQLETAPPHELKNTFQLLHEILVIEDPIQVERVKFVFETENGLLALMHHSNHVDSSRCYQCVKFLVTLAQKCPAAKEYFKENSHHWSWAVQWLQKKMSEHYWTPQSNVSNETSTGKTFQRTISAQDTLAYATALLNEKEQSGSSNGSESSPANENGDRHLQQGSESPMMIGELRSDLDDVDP

O=C(CCl)N1CCC(O)(Cc2ccc(F)cc2)C1 (stereo not given)
inactive: USP19 -0.323 | USP22 -0.265 | USP24 -0.262 | USP25 -0.107 | USP28 -0.353
